# Values joined by “and” are separate entries in the source; they are usually repeats but may differ in a detail not shown here. Equal entries are not always repeated. The panel holds about 83,000 compounds, 20% with a hit somewhere; the sample as a whole holds those more often.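 Method: cells in 96-well plates; compound added at one concentration; 48 h incubation; percent growth measured; values under 10 scored active.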 Unmarked numbers belong to inactive results. Active and inactive are the calls of the source.
# Experiments:
# Assay in all cases: NCI-60 one-dose screen, 48 h (100 = growth as untreated, 0 = no growth, -100 = all killed)
# [1] = tested on: OVCAR-4 ovarian; settings: 10 µM unless noted
# [2] = tested on: HS 578T breast; settings: 10 µM unless noted
# [3] = tested on: NCI/ADR-RES ovarian; settings: 10 µM unless noted
# [4] = tested on: RPMI-8226 leukemia; settings: 10 µM
# [5] = tested on: OVCAR-8 ovarian; settings: 10 µM unless noted
# [6] = tested on: OVCAR-5 ovarian; settings: 10 µM unless noted
# [7] = tested on: IGROV1 ovarian; settings: 10 µM unless noted
# [8] = tested on: OVCAR-3 ovarian; settings: 10 µM unless noted
# [9] = tested on: BT-549 breast; settings: 10 µM unless noted
# [10] = tested on: MDA-MB-435 melanoma; settings: 10 µM unless noted
# [11] = tested on: SW-620 colon; settings: 10 µM unless noted
# [12] = tested on: MCF7 breast; settings: 10 µM unless noted
# [13] = tested on: HCT-116 colon; settings: 10 µM unless noted
# [14] = tested on: HCC-2998 colon; settings: 10 µM unless noted
# [15] = tested on: KM12 colon; settings: 10 µM unless noted
# [16] = tested on: T-47D breast; settings: 10 µM
Structure (SMILES),growth [1],growth [2],growth [3],growth [4],growth [5],growth [6],growth [7],growth [8],growth [9],growth [10],growth [11],growth [12],growth [13],growth [14],growth [15],growth [16]
C1CCC([PH+](C2CCCCC2)C2CCCCC2[PH+](C2CCCCC2)C2CCCCC2)CC1.[Au].[CH-]1CCCCC1CC1CCCC[N-]1 (stereo unspecified),37.5%,18.3%,30.9%,–,–,–,–,–,–,–,–,–,–,–,–,–
COc1ccc(/C=C/C(=O)N2CCC(O)CC2)cc1OC1CCCC1,101%,96.1%,106%,107%,96.5%,104%,104%,111%,117%,103%,106%,95.4%,106%,111%,105%,–
CC(=O)c1cc2c(s1)C(=O)c1sccc1C2=O,–,–,–,–,–,–,–,–,–,–,–,-67.2% [100 µM] (active) and -100% [100 µM] (active),–,–,–,–
CCCCCCCCCCCCCC1=C(O)C(=O)C(CC2=C(O)C(=O)C(CCCCCCCCCCCCC)=C(O)C2=O)=C(O)C1=O,–,–,–,–,–,–,–,–,–,–,–,2.9% [100 µM] (active) and -79.8% [100 µM] (active),–,–,–,–
Cc1ccc(/C=N/Nc2ccc3ccccc3n2)s1,–,–,–,–,–,–,–,–,–,–,–,-79.9% [100 µM] (active) and -100% [100 µM] (active),–,–,–,–
Cc1cc(C)c(S(=O)O)c(C)c1,111%,104%,97%,102%,115%,114%,129%,120%,104%,103%,103%,109%,109%,110%,112%,–
O=C(N/N=C/c1ccc(OC(F)F)c(OC2CCCC2)c1)c1cnn2c1NC(c1ccccc1)C2 (stereo unspecified),61.3%,69.2%,72.8%,73.9%,90.4%,93.7%,83.4%,78.9%,73.4%,18%,78.4%,69.2%,67.4%,111%,54.8%,–
COc1cc2oc(-c3ccc(O)cc3)cc(=O)c2c(O)c1I,–,103%,98%,87.1%,96.3%,104%,114%,117%,96.2%,101%,109%,79%,104%,105%,96.5%,93.1%

# — PubChem BioAssay (NCI)
